Test results: PubChem BioAssay

test: small molecules captured by biotinylated probe aFST – biochemical, small-molecule microarray, fluorescence 635/667, stem cell growth factor project, primary screen (AID 1086); details: higher = more signal;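 further: score merges 667 nm fluorescence with signal-to-noise of each printed compound spot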

Compound | composite z-score
COCCOC(=O)N1C(=O)[C@@]2(c3cc(C#CC4(O)CCCCCC4)ccc31)[C@H](C(=O)NC[C@H](O)c1ccccc1)[C@H]1C(=O)O[C@H](c3ccccc3)[C@H](c3ccccc3)N1[C@@H]2c1ccc(OCCO)cc1 | 0.409
COc1cccc(C)c1NC(=O)O[C@H]1[C@H](OC(=O)Nc2ccccc2)[C@H](OC(=O)Nc2ccccc2)[C@@H](OC)O[C@@H]1CO | 0.319
COC(=O)[C@@]1(Cc2ccccc2)[C@H]2c3cc(C(=O)N4CCCC4)n(Cc4ccccc4)c3C[C@H]2CN1C(=O)c1ccccc1 | 1.54
COc1cc2c(cc1OC)CN(C(=O)[C@@H]1[C@H]3C(=O)O[C@H](c4ccccc4)[C@H](c4ccccc4)N3[C@H](c3ccc(OCCO)cc3)[C@@]13C(=O)Nc1ccc(C#CCCO)cc13)CC2 | 0.0774
COc1ccc([Si](C)(C)[C@@H]2[C@@H](CC(=O)N(CCO)Cc3ccccc3)O[C@]3(C(=O)N(C)c4c(Br)cc(C)cc43)[C@H]2C)cc1 | -0.051
COC(=O)[C@@]1(Cc2ccccc2)[C@H]2c3cc(C(=O)N4CCCC4)n(Cc4ccc(OC(F)(F)F)cc4)c3C[C@H]2CN1C(=O)c1ccccc1 | 1.73

test: binders of probe aHhip on microarray, primary screen, stem cell growth factor project, biochemical, small-molecule microarray, fluorescence 635/667 (AID 1087); details: higher = more signal;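 further: score merges spot fluorescence at 667nm with spot signal to noise ratio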

Compound | composite z-score
COCCCNC(=O)[C@@]1(Cc2ccccc2)COC(c2ccc(OCCCO)cc2)=N1 | -0.135
COC(=O)[C@]1(Cc2ccccc2CN=[N+]=[N-])N=C(c2ccc(OCCCO)cc2)O[C@@H]1c1ccccc1CN=[N+]=[N-] | -0.0994
O=C1NC(=O)C2C1C=CC(C(O)c1ccc(-c3ccccc3)s1)N2Nc1ccccn1 (stereo unspecified) | -0.191
C=C(C(=O)CC[C@H](OC(=O)c1cccnc1)c1ccc(OCCO)cc1)C(C)C | 0.0881
Cc1ccc(N2C(=O)c3ccccc3[C@](C)(C(=O)NC(C)C)[C@@H]2c2ccc(CO)cc2)nc1 | 0.119
CCCCC=C[C@@H](NC(=O)CCc1ccccc1)c1ccccc1 | 0.316
C=CCC(OC(C)=O)[C@@H]1[C@@H](N(Cc2cccc3ccccc23)C(=O)c2ccc(C)cc2)c2cc(OCCCO)ccc2N1C(=O)c1ccc2ccccc2c1 (stereo partly specified) | 0.0695
C[C@]12C(=O)N(CCCCCO)[C@@H]3C(=O)N(c4ccc(Cl)cc4)CC=CC31O[C@@H]1/C=C\CCCOC(=O)C12 (stereo partly specified) | -0.28
O=C1c2ccccc2[C@](Cc2ccccc2I)(C(=O)NCC(F)(F)F)[C@H](c2ccc(CO)cc2)N1Cc1ccccc1 | 0.0734
O=C(O)[C@@]1(Cc2ccccc2)COC(c2ccc(OCCCO)cc2)=N1 | -0.0994
COCCCNC(=O)[C@]1(Cc2ccccc2)N=C(c2ccc(OCCCO)cc2)O[C@@H]1c1ccccc1N=[N+]=[N-] | -0.0994
COCCOC(=O)N1C(=O)[C@@]2(c3cc(C#Cc4ccc(OC)cc4)ccc31)[C@H](C(=O)N1CCc3cc(OC)c(OC)cc3C1)[C@H]1C(=O)O[C@H](c3ccccc3)[C@H](c3ccccc3)N1[C@@H]2c1ccc(OCCO)cc1 | 0.0623
CC(C)NC(=O)[C@@]1(Cc2ccccc2I)c2ccccc2C(=O)N(Cc2ccccc2C(F)(F)F)[C@H]1c1ccc(CO)cc1 | 0.533
COC(=O)[C@@]1(Cc2ccc(OC)cc2)[C@H]2c3cc(C(=O)N(C)C)n(Cc4cc(F)c(F)c(F)c4)c3C[C@H]2CN1C(=O)c1ccccc1 | 0.987
O=C1N(CCS(=O)(=O)c2ccccc2)Cc2ccccc2C[C@@]12COC(c1ccc(OCCCO)cc1)=N2 | -0.0459
Cc1ccc(S[C@]2(C(=O)O)CC(=O)N(Cc3ccccc3C(F)(F)F)[C@@H]2c2ccc(CO)cc2)cc1 | -0.374
O=C1N(CCS(=O)(=O)c2ccccc2)c2ccccc2[C@H]2OC(c3ccc(OCCCO)cc3)=N[C@@]12CCS(=O)(=O)c1ccccc1 | 0.772
CC(C)C(CO)N1C(=O)[C@@H]2[C@H]3C(=O)OCC=C[C@H]3OC23C=CCN(CCN2CCOCC2)C(=O)[C@@H]13 (stereo partly specified) | -0.538

Compound | composite z-score
CC(C)(C)OC(=O)CC[C@@]1(C(=O)N2CCCCC2)N=C(c2ccc(OCCCO)cc2)O[C@@H]1c1ccccc1N=[N+]=[N-] | -0.0237
CCCCCCC#C[Si](O[C@H](c1ccccc1)c1cn(Cc2cccc(Cl)c2)nn1)(C(C)C)C(C)C | -0.0994
C=CCOC(=O)[C@@H]1[C@H]2C(=O)O[C@H](c3ccccc3)[C@H](c3ccccc3)N2[C@H](c2ccc(OCCOC(=O)[C@@H]3C[C@@H]4C(=O)N5CCC[C@H]5C(=O)N4[C@@H]3c3cccc(OCCO)c3)cc2)[C@@]12C(=O)Nc1ccc(I)cc12 | -0.236
C=CCC(OC(C)=O)[C@@H]1[C@@H](N(Cc2cccc3ccccc23)C(=O)Cc2ccc(F)cc2)c2cc(OCCCO)ccc2N1C(=O)Cc1ccc(OC)cc1 (stereo partly specified) | -0.191
CO[C@H]1O[C@H](CO)[C@@H](OC(=O)Nc2ccc(C(F)(F)F)cc2)[C@H](OC(=O)Nc2ccccc2)[C@H]1OC(=O)Nc1ccccc1 | -0.105
C=C(COC)C(=O)CC[C@H](OC(=O)c1ccccc1-c1ccccc1C(=O)O)c1ccc(CO)o1 | -0.0618
CC(C)CNC(=O)[C@@]1(C)c2ccccc2C(=O)N(Cc2ccccc2)[C@H]1c1ccc(CO)cc1 | -0.164
CCC[C@@H]1C[C@@]1(CCC)[C@@H](NC(=O)c1ccco1)c1ccc(Cl)cc1 | -0.313
[N-]=[N+]=NCc1ccccc1[C@H]1OC(c2ccc(OCCCO)cc2)=N[C@@]1(Cc1ccccc1)C(N)=O | 0.0623
COc1ccc([Si](C)(C)[C@H]2[C@H](CCO)O[C@@]3(C(=O)N(Cc4cccc(N5CCOC5=O)c4)c4ccccc43)[C@@H]2C)cc1 | 0.0373
C[N+](C)(C)CCCC[C@@H]1NC(=O)[C@@H]2C[C@H](C(=O)NCCCCCNC(=O)CS)[C@H](c3cccc(OCCO)c3)N2C1=O | 0.138
COCCOC(=O)N1C(=O)[C@@]2(c3cc(C#CC4(O)CCCCCC4)ccc31)[C@H](C(=O)NC[C@H](O)c1ccccc1)[C@H]1C(=O)O[C@H](c3ccccc3)[C@H](c3ccccc3)N1[C@@H]2c1ccc(OCCO)cc1 | -0.0994
COc1cccc(C)c1NC(=O)O[C@H]1[C@H](OC(=O)Nc2ccccc2)[C@H](OC(=O)Nc2ccccc2)[C@@H](OC)O[C@@H]1CO | -0.0994
COC(=O)[C@@]1(Cc2ccccc2)[C@H]2c3cc(C(=O)N4CCCC4)n(Cc4ccccc4)c3C[C@H]2CN1C(=O)c1ccccc1 | -0.135
COc1cc2c(cc1OC)CN(C(=O)[C@@H]1[C@H]3C(=O)O[C@H](c4ccccc4)[C@H](c4ccccc4)N3[C@H](c3ccc(OCCO)cc3)[C@@]13C(=O)Nc1ccc(C#CCCO)cc13)CC2 | 0.169
COc1ccc([Si](C)(C)[C@@H]2[C@@H](CC(=O)N(CCO)Cc3ccccc3)O[C@]3(C(=O)N(C)c4c(Br)cc(C)cc43)[C@H]2C)cc1 | 0.0052
COC(=O)[C@@]1(Cc2ccccc2)[C@H]2c3cc(C(=O)N4CCCC4)n(Cc4ccc(OC(F)(F)F)cc4)c3C[C@H]2CN1C(=O)c1ccccc1 | 0.405
